Measured values from ChEMBL document CHEMBL3988442, “University of Dundee, Small-Polar-MMV Screening Library” (2021).
The whole screen tested about 48,000 compounds, of which about 13,000 (27%) showed an effect of 50% or more. This is one part of the list.

test system: Wolbachia pipientis; experiment: Anti-Wolbachia Cell-Based Screen; assay type: functional; set-up: scale not given: in the data most compounds retested in dose-response had high values; conditions: 5 µM

SMILES | Percent Effect [%]
Cc1cc2ccccc2n1CCC(=O)N1CCCC(O)(CN(C)C)CC1 (centres undefined) | -7.968
CCn1c(C2CCCN(Cc3ccc(F)cc3Cl)C2)nn(C)c1=O (centres undefined) | -0.1084
CC(C)CSCCN1CCCN(S(C)(=O)=O)CC1 | 87.23
CC(C)Sc1nnc(CCNC(=O)OC(C)(C)C)o1 | 12.98
CS(=O)(=O)N1CCCC1CS(=O)(=O)c1ccccc1 (centres undefined) | 121.3
O=C(c1ccc(Br)o1)N1CCN(Cc2ccc(OC(F)(F)F)cc2)CC1 | -3.633
Fc1ccc(CN2CCc3ncnc(C4CC4)c3CC2)cc1.O=C(O)C(F)(F)F | 98.26
CC(CCN(C)C)NC(=O)N1CCSC(C)(C)C1 (centres undefined) | -16.4
COCc1cncc2c1CCN(C(=O)c1ccsc1)C2 | -1.861
N#CCSCCCN1CCC(C(=O)N2CCCCCC2)CC1 | 2.389
O=C(NCCN1CCOCC1)c1cc2c(s1)CCN2Cc1cccnc1 | -4.667
COc1c(CNCc2cccnc2N2CCN(C)CC2)c(C)nn1C | 102
NC(=O)CN1CCC(NC(=O)c2ccn(-c3cccc(F)c3)n2)CC1 | -0.7272
Fc1ccccc1CN1CCC(c2noc(-c3ccccn3)n2)CC1 | 178
CN(CCCNC(=O)c1ccccc1F)CC(F)(F)F | 0.1047
CCC(C)N(Cc1c[nH]c(C)n1)Cc1ccccc1Cl (centres undefined) | 9.271
Cc1nccc(N2CCCC(C)(c3[nH]ncc3C(N)=O)C2)n1 (centres undefined) | 108.3
O=C(Cn1nc2c(cc1=O)CCCC2)N[C@@H](C(=O)O)c1ccccc1 | 11.26
NC(=O)CN(CC(=O)NCCc1c(F)cccc1F)C1CCCC1 | 11.15
CN(Cc1ccc2c(c1)OCCO2)c1ncc(S(N)(=O)=O)s1 | -17.53

SMILES | Percent Effect [%]
O=C(C1CCCC1)N1CCC(c2ccnc(Nc3cnccn3)n2)C1 (centres undefined) | 92.23
O=C(N1CCCC1)N1CCOCC2(CCN(Cc3cccs3)C2)C1.O=C(O)C(F)(F)F (centres undefined) | 119.1
CC(C)(C)N1CCN(C(=O)Nc2cc(C(F)(F)F)c[nH]c2=O)CC1 | 82.7
CN1CCC2(CC1)CN(Cc1ccc(C3CCCCO3)o1)CCCN2C (centres undefined) | 6.017
O=C(Nc1cccc(OC(F)F)c1)C1CN(S(=O)(=O)C2CC2)C1 | 10.08
CCC[C@@H]1CN(C(=O)c2cc3ccccc3cc2O)C[C@H]1N(C)C | 2.808
Cn1cc(CN2C[C@@H]3CCCO[C@@H]3[C@H](NC(=O)CC3CC3)C2)cn1.O=C(O)C(F)(F)F | -5.365
CCS(=O)(=O)N1C[C@@H](Oc2ccccn2)[C@H]2OCCC[C@H]21.O=C(O)C(F)(F)F | -45.01
CCC1C=CCN1C(=O)c1cc(COc2ccccc2OC)[nH]n1 (centres undefined) | 105.4
Cc1nc(CN2C[C@@H]3CN(C(=O)c4ccco4)C[C@@H]3C2=O)cs1.O=C(O)C(F)(F)F | -11.8
O=C(NCCCn1ccnc1)c1cccnc1OCC(F)(F)F | 88.67
CN(CCCOc1ccccc1)C(=O)CN1CCc2cncnc2C1 | 0.7453
CS(=O)(=O)N1CCC(c2nnc3ccc(C(=O)N4CCCC4)cn23)C1 (centres undefined) | -3.487
CC(=O)N[C@@H]1CN(C(=O)c2cc(C)oc2C)C[C@H]1c1ccc(C)o1 | -1.342
Cc1cc(NC(=O)NCCc2cscn2)nn1C | -10.8
CC(C)(C)c1ccc2c(c1)CCN2C(=O)c1ccc(=O)[nH]n1 | -4.388
Cc1ccc(N2CCN(C(=O)C(O)c3cccc(Cl)c3)CC2=O)cc1 (centres undefined) | -0.06478
CC1=Nc2c(c(=O)[nH]n2C(C)C)C(c2ccc(F)c(F)c2)S1 (centres undefined) | 0.5897
CNC(=O)c1ccc(-c2ccccc2)n1C | -8.126
